Bioassay records from PubChem BioAssay.
An excerpt weighted towards active compounds, which were near 11% of everything screened.
WT yeast gro inh: growth inhibition of WT yeast, mitochondrial fusion screen; mitochondrial fusion phenotypic screen, WT strain; inhibition, % at 10 µM; 190,000 tested, 2.1% active; in the data active = inhibition above about 58%; tested in S. cerevisiae
Autophagy HCS: alters autophagy in cells; MEF GFP-LC3 puncta imaging; test concentration mostly 10 µM; calls only at 10 µM (by protocol); 190,000 tested, 0.98% active; AID 463193;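 active = percentage of spot-positive cells more than 3 SD above its plate mean, without a fluorescence outlier flag or 80% toxicity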;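 also: spot-positive cell cutoff set from DMSO-treated cells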
Insulin prom up: MIN6 insulin promoter up-regulation. MIN6 insulin promoter-GFP reporter, high-content imaging; active compounds read high. z-score at 5 µM. 190,000 tested, 0.3% active. AID 1625;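 active = z-score above 3 at 5 µM with at least 500 cells counted in the well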
INS promoter inh: TRM-6 insulin promoter activity inhibition; TRM-6 cells (human fetal islet line), insulin promoter-eGFP reporter, imaging; reporter expression induced with tamoxifen; 130,000 tested, 0.9% active; AID 1273; inhibition, % at 2 µM;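 active = inhibition above the mean plus 3 SD, with well images judged a real hit on visual review, cut at about 60% in these data, passing the limit was not always enough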
L major viab: reduces viability of Leishmania major promastigotes; resazurin fluorescence viability; inhibition, % at 10 µM; 200,000 tested, 9% active; in the data active = inhibition above about 50%;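 also: promastigotes grown with compound for 44 hours at 28 °C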
Starred values were filed as active, the others as inactive; i = inactive; / = not tested or not shown; + = active, no number.

SMILES	WT yeast gro inh	Autophagy HCS	Insulin prom up	INS promoter inh	L major viab
Cn1c(/C=C/c2ccccc2)nc2ccccc21	67*	i	-0.44	/	12
Cc1ccc(C2=Nc3ccccc3N(C(=O)c3ccccc3)C(C)C2)cc1 (configuration not stated)	-7	i	-0.17	-75	10
COc1ccc(Cl)c(N2CCN(CCCNC(=O)Nc3ccc(C)cc3)CC2)c1	29	+	-1.1	9	22
COC(=O)c1[nH]c2cccc(Cl)c2c1NC(=O)CN(C)C1CCCCC1	61*	i	3.5*	12	-1
Cc1cc(N2CCCC2)c(F)cc1/C=C\[N+](=O)[O-]	23	i	-0.12	/	52*
O=C(c1ccccc1)N1CCN(S(=O)(=O)c2cccc(NS(=O)(=O)c3ccccc3)c2)CC1	-2	i	0.55	/	2
O=C(NC(=S)Nc1ccccc1N1CCCCC1)c1cccs1	41	i	0.03	-27	91*
CO/N=C/C(=N\Nc1ccc(C)cc1)C(=O)c1ccc(OC)cc1	-9	+	-1.7	0	8
CC1=C(C(=O)OCC2CCCO2)C(c2ccc(C)o2)C2=C(CC(c3ccc(N(C)C)cc3)CC2=O)N1 (configuration not stated)	-6	i	-0.31	-88	85*
COc1cc(NC(=O)c2ccc(COc3ccccc3Br)o2)cc(OC)c1OC	49	i	-0.04	-6	68*
Cn1c(C(=O)NCCCN2CCCCCC2)cc2c(=O)n(C)c3ccccc3c21	14	/	-0.56	/	67*
O=C(c1cncc(Br)c1)N1CCc2ccccc2C1	0	i	0.84	86*	1
CC(C)c1ccc(N)c(S(=O)(=O)O)c1	/	/	-0.85	/	/
O=C(NCc1cn2ccccc2n1)c1ccco1	4	i	3.7*	/	-2
CC1CC(C)CN(Cc2nc(N)nc(Nc3ccccc3)n2)C1 (configuration not stated)	3	i	-1.1	-8	10
C/C(=N\NC(=O)c1cccnc1)c1cccc([N+](=O)[O-])c1	8	i	-0.09	/	1
Cc1ccc(NC(=O)N(Cc2ccco2)C(C)c2ccco2)cc1C (configuration not stated)	0	i	-0.21	3	3
CCc1ccc(OCC(=O)NC(NC(=S)Nc2ccc(Cl)cc2)C(Cl)(Cl)Cl)cc1 (configuration not stated)	1	i	-0.03	7	61*
CCCNC(=O)Cn1c(=O)/c(=C\c2ccc(-c3cccc([N+](=O)[O-])c3)o2)s/c1=C\C(=O)C(C)(C)C	1	+	1.5	-81	63*
COC(=O)C(C)(C)ONC(=O)Nc1ccc(C)cc1	-15	i	0.12	21	-7
Cc1ccc(NC(=O)NC(=O)N(C(C)C)S(=O)(=O)c2ccc(C)cc2)cc1	1	i	0.88	17	-3
COc1cc(CNC2CCCC2)cc(Cl)c1OCc1ccccc1Cl	20	i	-0.83	-33	100*
Cc1cc(C)c(C)c(S(=O)(=O)Nc2ccccc2C(=O)NCCCn2ccnc2)c1C	-1	i	-0.07	-19	6
Nc1ccccc1C(=O)/C=C/c1ccc2c(c1)OCO2	16	i	-0.08	-10	58*
Cc1ccc(N(CC(=O)N/N=C/c2cc(C)n(-c3ccccc3C)c2C)S(C)(=O)=O)cc1	-6	i	-0.33	18	5
SMILES	WT yeast gro inh	Autophagy HCS	Insulin prom up	INS promoter inh	L major viab
N#Cc1ccc(-c2cccnc2)nc1SCc1ccc(Cl)c(Cl)c1	75*	i	/	/	8
O=C1C2C(C(=O)N1/N=C/c1ccc(N3CCCCC3)o1)C1C=CC2C12CC2 (configuration not stated)	7	i	0.82	-182	-5
Cc1sc2nc(CSc3ccccc3)nc(N3CCC(C(N)=O)CC3)c2c1C	25	i	-0.33	14	70*
CCOc1ccccc1CNCc1ccc(C(=O)O)cc1	6	i	0.41	12	6
O=C(CSc1nc(O)cc(=O)[nH]1)Nc1ccc2c(c1)CCC2	12	i	-0.7	-69	-3
COc1ccc(/C=N/Nc2ccccc2)cc1Cn1nc(C)c([N+](=O)[O-])c1C	13	i	/	21	77*
CCOC(=O)C1(CC2CC2)CCN(Cc2ccc3cccc(F)c3n2)CC1	5	i	-0.28	/	8
CSc1nc(-c2ccccc2)nn1C(=O)c1ccc(C)cc1	-22	i	/	-10	14
Cc1cccc(C(C)(C)C)c1OCCOCCN1CCCC1	-1	i	0.45	9	50
CC1CCCCN1C(=O)CSc1nnc(-c2ccc(Cl)s2)o1 (configuration not stated)	3	i	-0.15	30	-3
Cc1nc(C)c(N)c(=O)[nH]1	-13	i	-0.1	/	-1
CCOc1ccc2c(c1)-c1c(ssc1=S)C(C)(C)N2C(=O)CSC1=NCCS1	15	i	-1.9	-12	96*
COc1cc2c(cc1OC)-c1nnc(-c3ccco3)n1C1(CCCC1)C2	3	i	-0.19	21	58*
Nc1c(C(=O)Nc2ccccc2)sc2nc3c(c(-c4ccco4)c12)CCC3	-31	i	-0.31	-32	-5
CC(C)C(=O)NNC(=O)c1ccccn1	-3	i	0.01	0	-2
CC(C)=CCC/C(C)=C/COc1ccc2ccc(=O)oc2c1	61*	i	0.08	/	-13
COc1ccc(/C=N/NC(=O)CN(Cc2ccccc2)S(=O)(=O)c2ccc3c(c2)OCCO3)cc1	-6	i	1.9	-60	90*
Cc1onc(-c2ccccc2)c1C(=O)Nc1ccc(S(=O)(=O)N2CCCC2)cc1	14	i	-1.4	78*	6
CN(C)c1nnnn1-c1ccc(OC(F)(F)F)cc1	8	i	0.39	23	-1
CCOC(=O)Cc1nnc(NC(=O)CSc2ncc(-c3ccccc3)nn2)s1	-2	i	0.08	5	1
CCOC(=O)c1cc2c(=O)n3ccccc3nc2n(C(C)C)c1=NC(=O)c1c(-c2c(F)cccc2Cl)noc1C	38	i	-1.1	/	99*
CC(C)(C)NCC(O)COc1c(F)cc(Br)cc1F (configuration not stated)	14	i	-0.18	-26	-20
N=c1sccn1CC(=O)N1N=C(c2ccc(Cl)cc2)CC1c1ccco1 (configuration not stated)	-4	i	1.5	/	63*
Nc1ncccc1OCc1ccc(Cl)c(Cl)c1	/	/	0.16	/	/
Cc1cc(C(=O)Oc2cccnc2)ccc1[N+](=O)[O-]	0	i	-0.21	83*	-2
Cc1cc(Cl)cc(Br)c1OCCCNCC(C)O (configuration not stated)	10	i	-0.58	/	30
COc1ccc(NC(=O)COC(=O)/C=C/c2ccc(OC)c(S(=O)(=O)N3CCOCC3)c2)cc1	-23	i	0.82	44	57*
COc1cc(C(=O)NCCC(C)C)ccc1OCc1ccc(Cl)cc1Cl	22	i	-1.1	7	97*
CC(=O)CSc1ccc(-c2nc3cc(C)c(C)cc3[nH]2)cn1	-5	i	-0.01	-85	80*
